Test results reported in the supplement of paper PMC3334620.
The full ranking holds about 33,000 sequences; the median of “E-score (-0.5 to 0.5)” is about -0.012, and the highest 2% start at about 0.29. Shown is part of a subset that was picked to be rich in the highest values.

Biological target: T1, Ybr033w (UniProt P38073)
T1 sequence: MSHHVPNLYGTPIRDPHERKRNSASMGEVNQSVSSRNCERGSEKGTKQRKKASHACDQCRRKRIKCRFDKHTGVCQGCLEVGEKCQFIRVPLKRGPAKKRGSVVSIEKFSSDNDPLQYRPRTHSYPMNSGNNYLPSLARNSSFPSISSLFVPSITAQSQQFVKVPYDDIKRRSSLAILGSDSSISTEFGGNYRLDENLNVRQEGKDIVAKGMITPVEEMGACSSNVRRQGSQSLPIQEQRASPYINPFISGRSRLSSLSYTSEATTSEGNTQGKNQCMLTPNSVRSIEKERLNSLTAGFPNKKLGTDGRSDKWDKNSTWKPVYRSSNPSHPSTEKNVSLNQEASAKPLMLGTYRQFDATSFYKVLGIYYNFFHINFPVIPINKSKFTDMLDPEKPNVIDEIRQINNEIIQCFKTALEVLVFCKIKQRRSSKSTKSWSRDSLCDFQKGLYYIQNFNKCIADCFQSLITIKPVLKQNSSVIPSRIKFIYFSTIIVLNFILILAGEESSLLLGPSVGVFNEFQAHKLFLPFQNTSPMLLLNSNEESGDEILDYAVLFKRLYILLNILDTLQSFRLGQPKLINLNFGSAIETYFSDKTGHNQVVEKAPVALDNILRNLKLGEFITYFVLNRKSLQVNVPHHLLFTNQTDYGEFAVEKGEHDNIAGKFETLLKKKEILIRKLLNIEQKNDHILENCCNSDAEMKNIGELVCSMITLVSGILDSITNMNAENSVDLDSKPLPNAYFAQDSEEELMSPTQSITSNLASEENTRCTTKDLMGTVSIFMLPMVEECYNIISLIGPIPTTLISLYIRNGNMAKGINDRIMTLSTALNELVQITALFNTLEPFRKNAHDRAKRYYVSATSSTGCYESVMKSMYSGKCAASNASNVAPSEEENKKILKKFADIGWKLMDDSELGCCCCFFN
Test: PBM E-score (8-mer binding enrichment) (E-score (-0.5 to 0.5)); higher = stronger / more preferred TF binding
Details: protein concentration: 200 nM; construct: GST-full length
Method: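 Universal 'all 10-mer' protein binding microarrays (Agilent AMADID 015681) probed with GST-tagged S. cerevisiae TFs (full-length or DBD) made by in vitro transcription/translation (PURExpress), about 100-200 nM. Bound TF was detected with fluorescent anti-GST. Each ungapped 8-mer (which stands for itself and its reverse complement) is scored by the PBM enrichment score (E-score), a modified Wilcoxon-Mann-Whitney statistic from -0.5 to +0.5, computed with the Universal PBM Analysis Suite. Scale: above 0.35 generally sequence-specific binding.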

Sequence	PBM E-score
AATTCCGG	0.154
AAACTTAT	0.379
AATTCCGT	0.312
CAACCGAC	0.107
ATTACTGA	0.169
ATATAAAC	0.142
AGTAGTTG	0.176
CACTTTTA	0.0413
ATCAATTA	0.365
AAGTATAT	0.302
GTTATGGA	0.108
CAGTCTAG	-0.137
ATAATAGA	0.223
CTGAACAG	0.00549
AACAAATT	0.374
TGTATTAA	0.272
GATGTCAA	0.0645
CAAGGTCG	-0.0398
AATTAAAC	0.377
TCCATCAA	0.312
CCCATCCA	-0.158
GCTTAACA	0.0687
AGCATACG	-0.0246
ATAAAGTG	0.244
AATTAAGT	0.305

Sequence	PBM E-score
AATTGTTA	0.314
ATTATACA	0.222
AATGATCT	0.157
ATACGTGC	-0.058
GCGGATGA	0.0612
AAATGATC	0.328
GGATGAAC	0.292
GATCTTCC	0.33
AGAGGAGG	-0.26
GTGATCAC	-0.181
ATAACAAG	0.191
CTAATCCC	-0.0661
ATCACAAG	0.107
AAGAAATT	0.281
TATCCGCA	0.306
GCAAGCGC	-0.00847
GGATAAGA	-0.0485
CCTACCAC	-0.155
CCGCCTGA	-0.172
GATTTACA	0.297
AAGGAACA	0.283
ACGGAAGA	0.338
CGAAAATC	0.222
AGGGATCA	0.169
CGTATTTA	0.311

Sequence	PBM E-score
CTTATCCC	-0.16
ATCTTTTA	0.236
CATTTAAA	0.21
ACAATTAC	0.202
ATGCCTAC	-0.0813
GACTTATC	-0.152
ATGAACTA	0.303
GGGAACAA	0.381
GAATCCGA	-0.108
TCCCCTAA	-0.208
AGGCATAA	-0.0986
AACTACCC	0.0868
ACGCATTG	-0.0453
CTAATTTC	0.181
AGTATTAA	0.295
TAATAAGA	0.184
CGGTGCGC	-0.156
ATATTATA	0.227
ATAAATTC	0.308
AAAACTTC	0.176
GTTATTTA	0.258
ACTTCCGA	-0.0181
ACATAAAT	0.149
ATTAAAAA	0.297
CAATTAAC	0.224

Sequence	PBM E-score
ACTATTTG	0.248
CAGAAAAA	0.0895
ACCAATAA	0.107
CTTTGTGC	-0.00737
ATGGATAA	0.259
ACGATACA	0.0132
AAAGAGCC	-0.112
AGTTGGAC	-0.0273
CGGTGAGC	-0.26
ACATAAGC	0.0339
AATCCATC	0.14
AAGGGAGA	-0.166
ATACAATA	0.332
ACTGCAGC	-0.136
AGCAAAAA	0.319
AGTATTTC	0.34
CAATTATA	0.28
AAATTATT	0.417
ACCTTTTA	-0.0294
CTTCCGAA	0.208
ACAAATTG	0.0817
ACCCACCC	0.0336
AATGCATG	0.0293
GATAAAAA	0.278
CTAGCGAG	-0.177

Sequence	PBM E-score
CATCAAAA	0.108
CAGAGTAA	-0.0159
AATCTTCA	0.318
ATTTATTA	0.293
ATAATGAG	0.0777
AAGGGGAT	-0.0478
TAGATCTA	0.19
GGAAAACC	-0.11
AATACATC	0.297
AAGGATTG	0.126
ATTATCCC	0.321
AAACAATC	0.234
ATATTCCC	0.329
AAGATTAA	0.289
ATAAAAAG	0.316
ATTGTTTA	0.296
ATAGATTA	0.329
ATAATCAA	0.229
ATAAACAG	0.0706
GAAGAACC	0.248
CATTTCTC	0.176
ATTATAAT	0.205
AGACAAAT	0.129
GTGCCCGA	-0.142
GTTCGAGA	-0.0752

Sequence	PBM E-score
GTCCACAA	0.0077
GATCAATC	0.184
ACTAAATC	0.278
TATATATA	0.28
AATTGTCA	0.139
ATATATAT	0.141
TCATAAGA	0.114
ATATTTAC	0.215
AGTTGCTC	-0.15
CGAGGTAA	-0.0143
AGATTCTG	-0.0373
AATCAAGC	0.0885
ACCAGAGA	0.0781
CGCTACAA	0.111
CCGCGCGG	0.104
TAGTATCA	0.319
AAACGCGA	0.0304
CTAAATTA	0.173
CAGACTTA	-0.189
AATATTGT	0.298
GAAATTGA	0.289
GCCGGAAC	0.205
ACTTAGCA	0.00122
ACATATTG	0.193
GGTGAATA	0.127

Sequence	PBM E-score
AGTTATTA	0.173
CGCGAGTC	-0.0881
GTGTAAAC	-0.00524
AAAAGAAA	0.179
AATTTATG	0.317
CCTTTCTC	-0.11
GGCTGAGA	-0.171
ACGGGTGG	-0.171
TACGCCCA	0.0751
CACTTTAG	0.112
AGGAAAAT	0.379
ATATCCAC	0.145
CCGGGCAG	-0.122
ATCGTTCC	-0.196
AAATTAAA	0.339
AAGCAAGG	-0.0139
AATCTAGT	0.214
AATAGGAA	0.29
ATCTTCAG	0.185
CTTCAGCC	-0.13
CATTGAAG	-0.0671
CGCTCTAA	-0.0524
AAAGATCA	0.173
TAATTTCA	0.289
GCATTAAA	0.147

Sequence	PBM E-score
GTTGTAGA	0.00414
AAAGAGAC	-0.0019
ATTTTCTG	0.0635
TAGGAGGA	0.0316
GTTAATTA	0.266
CGTCCCTC	-0.217
TACTCACA	0.158
ATATGAGC	-0.0174
AATATATA	0.277
TGGATAAA	0.391
TACTGCCA	0.038
ATTTCCGA	0.247
AATACTCA	0.229
CGCTACTA	0.218
AATTTAAG	0.211
CGCAAGCC	0.0476
CATAGCTC	-0.153
CTTATATC	0.146
ATAATACA	0.305
CAATACTA	0.143
AAGTTAAG	-0.149
GTTGGCGA	-0.0105
AAATTACT	0.333
GTTAACAA	0.0731
ATTATTTC	0.332

Sequence	PBM E-score
AAATATAG	0.305
AGTAATAG	0.218
ACTTATGA	0.171
AAATTAAG	0.144
GGCTACCA	-0.203
TCACGCCA	-0.081
TCGGAACA	0.387
ACCAACAC	-0.0108
CCGATTAG	-0.131
ATAAACAC	0.241
AGTTATTC	0.345
CGCCCCCC	-0.434
CGTGACAC	-0.127
AAATAACG	0.232
AGAATAAC	0.141
AGGCGAGC	-0.174
TGATATAA	0.179
AAACTCCG	0.17
GCATCACA	0.215
AAATATTG	0.274
CATTATTA	0.243
GGTAAATA	0.225
ATATATAG	0.332
TACGAGTA	0.297
CCGTCGCC	-0.247

Sequence	PBM E-score
GAAATCTC	-0.0338
CCGCTCAG	-0.111
CGTTCTTA	0.0158
ATTAACCG	0.295
ACTGCCAT	0.00233
GAAATTCA	0.228
CATATACA	0.324
CAGATATA	0.175
CTATATAG	0.0604
ACGTTACT	0.0376
TCTTATAA	0.0725
TATTGGCA	0.0828
TATTGTGA	0.105
AATTTAGG	0.229
CAGGTGAA	0.0712
CTAAACAA	0.112
ATCGTTTC	0.184
GCACACCA	-0.145
CTGAGACC	-0.291
TATGTTAA	0.238
CATTCTGC	0.09
AAATTTTA	0.171
CGTCAAAA	0.108
AAAGTTGG	0.0498
CACACTAG	0.0753

Sequence	PBM E-score
AACATTTA	0.296
ATCAATAA	0.321
GAGACCAA	0.0622
CAGCAGAC	-0.106
GTATAAAC	0.158
ATCCGGAG	0.143
CATTCCGA	0.15
CAAATAAC	0.214
AGGAAAAG	0.038
ATTTATTG	0.0954
CCCTTTGC	-0.134
GTAATCTA	0.207
ACGGAAAC	-0.12
ACCTCGGA	0.0486
GATTAACC	0.195
GACTCCCA	-0.305
GAATACTC	0.0489
CTTTAATC	0.145
CCATACGA	0.0671
TTATATAA	0.411
AGTAGTTA	0.0431
ATTTACAG	0.149
AGCGCTTC	0.016
CGATTAAC	0.103
ACTTATAG	0.0878

Sequence	PBM E-score
ATGCTTCA	0.0658
ATTAATAA	0.302
CGAGACCC	-0.167
ACTAATAG	0.2
CAGTGCAG	-0.0894
AGTATATG	0.0561
GAACAATC	0.323
CGTGGGCC	-0.155
CGGAAGAC	0.00735
AAATCGAC	0.142
TCCAGACA	-0.127
CATCCGCA	0.156
GCGATTTA	0.0771
GCTATTTA	0.132
GACATCAA	0.0415
AATACAAG	0.252
GCATTATA	0.0824
GAAGATAC	0.17
AGTGAAGC	-0.0225
CTAAGGGA	0.0981
ACTCGAAG	-0.242
ATGACTGG	-0.17
GGTGGAAA	-0.00937
CTTGGCTC	-0.146
CAGGCTGC	-0.118

Sequence	PBM E-score
AAATAATG	0.227
TTGTTAAA	0.0557
ACTATTAA	0.325
ACATACAT	0.226
CGTGGTTA	-0.0128
ATAAATCC	0.324
ACTCCCCT	-0.002
GAATTTAA	0.0723
AAAAATAA	0.275
ACAGCTAG	-0.105
ATATTAAG	0.285
AAAAATAC	0.304
CATTATCC	0.224
CATATTAA	0.347
ACATCAGG	0.038
CGAATATA	0.156
ACGCGACC	-0.208
TGCTATAA	0.0493
TCTAAGCA	-0.00029
AAATAAAG	0.281
GTTATATA	0.154
CGAACATA	0.2
CAATGAGG	-0.14
CTCCAGAA	-0.0883
CTTCGCCC	-0.143

Sequence	PBM E-score
GATATCGC	0.119
AGTATATA	0.389
CATACTGA	0.212
ACACTCTA	0.121
CTGCACCC	-0.204
ATGAACAC	0.0659
ACCTGCGG	-0.146
ATATTAAC	0.301
CGAATCGC	-0.0798
ATTGTTTC	0.199
GACTGTTA	0.0926
GGGGAATA	-0.0146
CATTAAAG	0.147
GTCTATCA	0.0657
AGTAGCAA	0.152
AGAACTAT	0.275
TATGTCAA	0.318
CTTGCATC	-0.144
GATCGACC	0.0146
